Experimental data published in PubChem BioAssay AID1159580 (chemical genetic matrix, 2015).
Screen size: about 5,500 compounds; about 2,000 (36%) were called active. Roughly 18% stayed inconclusive and do not appear here. No stated cut-off is given here; in the data, active means normalized growth mostly below about 0.91 (no sharp cut-off); inconclusive means no clear call, values can overlap the other calls; inactive means mostly above about 0.92. Some of the results follow.

Test: chemical genetic growth profiling, strain panel (AID 1159580);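 further: tested at 20 µM; growth read once vehicle control cultures reached saturation at 30 °C; 1 = growth at the plate median or of vehicle wells; lower values mean less growth of the strain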
Details: growth OD

Measured: normalized growth

CCCCC[C@H](CC(=O)NO)C(=O)N[C@H](C(=O)N1CCC[C@H]1CO)C(C)C
inactive: S. cerevisiae deletion strains, locus YJR043C, strain POL32, active compounds read low 0.978 | S. cerevisiae deletion strains, locus YJR066W, strain TOR1, active compounds read low 0.934 | S. cerevisiae deletion strains, locus YJR075W, strain HOC1, active compounds read low 1.04 | S. cerevisiae deletion strains, locus YKL009W, strain mrt4, active compounds read low 1.03 | S. cerevisiae deletion strains, locus YKL068W, active compounds read low 1.01 | S. cerevisiae deletion strains, locus YKL085W, strain MDH1 (second series), active compounds read low 1.02 | S. cerevisiae deletion strains, locus YKL085W, strain MDH1, active compounds read low 1.02 | S. cerevisiae deletion strains, locus YKL160W, strain elf1, active compounds read low 1.01 | S. cerevisiae deletion strains, locus YKL190W, strain CNB1, active compounds read low 1.01 | S. cerevisiae deletion strains, locus YKR001C, strain vps1, active compounds read low 1.02 | S. cerevisiae deletion strains, locus YKR026C, strain gcn3, active compounds read low 1.01 | S. cerevisiae deletion strains, locus YKR091W, strain srl3, active compounds read low 1.02 | S. cerevisiae deletion strains, locus YLL001W, strain dnm1, active compounds read low 1.01 | S. cerevisiae deletion strains, locus YLL026W, active compounds read low 1.02 | S. cerevisiae deletion strains, locus YLL041C, strain sdh2, active compounds read low 1.01 | S. cerevisiae deletion strains, locus YLR027C, strain aat2, active compounds read low 1.01 | S. cerevisiae deletion strains, locus YLR039C, strain RIC1, active compounds read low 0.947 | S. cerevisiae deletion strains, locus YLR058C, strain SHM2, active compounds read low 1.01 | S. cerevisiae deletion strains, locus YLR102C, strain apc9, active compounds read low 1.02 | S. cerevisiae deletion strains, locus YLR113W, strain HOG1, active compounds read low 0.972 | S. cerevisiae deletion strains, locus YLR221C, strain rsa3, active compounds read low 1.01 | S. cerevisiae deletion strains, locus YLR258W, strain gsy2, active compounds read low 1.02 | S. cerevisiae deletion strains, locus YLR262C, strain YPT6 (second series), active compounds read low 1.02 | S. cerevisiae deletion strains, locus YLR262C, strain YPT6, active compounds read low 0.938 | S. cerevisiae deletion strains, locus YLR268W, strain sec22, active compounds read low 1.03 | S. cerevisiae deletion strains, locus YLR320W, strain mms22, active compounds read low 1.04 | S. cerevisiae deletion strains, locus YLR330W, strain CHS5, active compounds read low 1.02 | S. cerevisiae deletion strains, locus YLR342W, strain FKS1 (second series), active compounds read low 0.961 | S. cerevisiae deletion strains, locus YLR342W, strain FKS1, active compounds read low 1.02 | S. cerevisiae deletion strains, locus YLR357W, strain rsc2, active compounds read low 1.05 | S. cerevisiae deletion strains, locus YLR370C, strain arc18, active compounds read low 1.01 | S. cerevisiae deletion strains, locus YLR371W, strain rom2, active compounds read low 1.04 | S. cerevisiae deletion strains, locus YLR384C, strain iki3, active compounds read low 1.02 | S. cerevisiae deletion strains, locus YLR418C, strain cdc73, active compounds read low 1.02 | S. cerevisiae deletion strains, locus YML016C, strain PPZ1, active compounds read low 1.02 | S. cerevisiae deletion strains, locus YML032C, strain rad52, active compounds read low 1.01 | S. cerevisiae deletion strains, locus YML120C, strain ndi1, active compounds read low 1.02 | S. cerevisiae deletion strains, locus YML124C, strain tub3, active compounds read low 1 | S. cerevisiae deletion strains, locus YMR058W, strain fet3, active compounds read low 1.01 | S. cerevisiae deletion strains, locus YMR078C, strain ctf18, active compounds read low 1.02 | S. cerevisiae deletion strains, locus YMR125W, strain sto1, active compounds read low 1.03 | S. cerevisiae deletion strains, locus YMR129W, active compounds read low 1.01 | S. cerevisiae deletion strains, locus YMR205C, strain PFK2, active compounds read low 1.04 | S. cerevisiae deletion strains, locus YMR223W, strain ubp8, active compounds read low 1.02 | S. cerevisiae deletion strains, locus YMR231W, strain pep5, active compounds read low 1.01 | S. cerevisiae deletion strains, locus YMR263W, strain SAP30, active compounds read low 1.03 | S. cerevisiae deletion strains, locus YMR307W, strain GAS1, active compounds read low 1.03 | S. cerevisiae deletion strains, locus YNL067W, strain RPL9B, active compounds read low 1.04 | S. cerevisiae deletion strains, locus YNL071W, strain lat1, active compounds read low 1 | S. cerevisiae deletion strains, locus YNL153C, strain GIM3, active compounds read low 1.04 | S. cerevisiae deletion strains, locus YNL183C, strain NPR1, active compounds read low 0.942 | S. cerevisiae deletion strains, locus YNL209W, strain ssb2, active compounds read low 1.01 | S. cerevisiae deletion strains, locus YNL233W, strain BNI4, active compounds read low 1.03 | S. cerevisiae deletion strains, locus YNL248C, strain rpa49, active compounds read low 1 | S. cerevisiae deletion strains, locus YNL250W, strain rad50, active compounds read low 1.02 | S. cerevisiae deletion strains, locus YNL271C, strain bni1, active compounds read low 1.02 | S. cerevisiae deletion strains, locus YNL298W, strain CLA4, active compounds read low 1.01 | S. cerevisiae deletion strains, locus YNL307C, strain MCK1, active compounds read low 1.02 | S. cerevisiae deletion strains, locus YNL322C, strain KRE1 (second series), active compounds read low 1.03 | S. cerevisiae deletion strains, locus YNR049C, strain mso1, active compounds read low 1.02 | S. cerevisiae deletion strains, locus YNR052C, strain pop2, active compounds read low 1.02 | S. cerevisiae deletion strains, locus YOL012C, strain htz1 1.13 | S. cerevisiae deletion strains, locus YOL147C, strain pex11, active compounds read low 1.02 | S. cerevisiae deletion strains, locus YOR001W, strain rrp6, active compounds read low 1 | S. cerevisiae deletion strains, locus YOR061W, strain CKA2, active compounds read low 1 | S. cerevisiae deletion strains, locus YOR069W, strain VPS5, active compounds read low 1.01 | S. cerevisiae deletion strains, locus YOR070C, strain gyp1, active compounds read low 1 | S. cerevisiae deletion strains, locus YOR080W, strain dia2, active compounds read low 1.03 | S. cerevisiae deletion strains, locus YOR083W, strain WHI5, active compounds read low 1.02 | S. cerevisiae deletion strains, locus YOR106W, strain vam3, active compounds read low 1.01 | S. cerevisiae deletion strains, locus YOR136W, strain idh2, active compounds read low 1.03 | S. cerevisiae deletion strains, locus YOR144C, strain elg1, active compounds read low 1.02 | S. cerevisiae deletion strains, locus YOR184W, strain ser1, active compounds read low 1.01 | S. cerevisiae deletion strains, locus YOR231W, strain MKK1, active compounds read low 0.989 | S. cerevisiae deletion strains, locus YOR265W, strain rbl2, active compounds read low 1.01 | S. cerevisiae deletion strains, locus YOR270C, strain vph1, active compounds read low 1.01 | S. cerevisiae deletion strains, locus YOR290C, strain snf2, active compounds read low 1.02 | S. cerevisiae deletion strains, locus YOR316C, strain cot1, active compounds read low 1.01 | S. cerevisiae deletion strains, locus YPL051W, strain arl3, active compounds read low 1.02 | S. cerevisiae deletion strains, locus YPL078C, strain atp4, active compounds read low 1.02 | S. cerevisiae deletion strains, locus YPL106C, strain sse1, active compounds read low 1.03 | S. cerevisiae deletion strains, locus YPL240C, strain hsp82, active compounds read low 1.01 | S. cerevisiae deletion strains, locus YPL256C, strain CLN2, active compounds read low 0.941 | S. cerevisiae deletion strains, locus YPR119W, strain clb2, active compounds read low 1.01 | S. cerevisiae deletion strains, locus YPR141C, strain kar3, active compounds read low 1.02 | S. cerevisiae deletion strains, locus YPR163C, strain tif3, active compounds read low 1.02 | S. cerevisiae deletion strains, locus YPR167C, strain met16, active compounds read low 1.03 | S. cerevisiae deletion strains, strain wtn01, active compounds read low 1.01 | S. cerevisiae strains, strain wild type, active compounds read low 1.01
